This is a sample that favours compounds with a hit; in the whole collection about 3.3% have one here.
Mcl1 Noxa PPI = Mcl-1/Noxa binding inhibitors, primary screen, biochemical, TR-FRET, 1536-well | TR-FRET Mcl-1/Noxa peptide binding, 2 h | inhibition, % at 21.7 µM | Induced myeloid leukemia cell differentiation protein Mcl-1 (Homo sapiens), Q07820 | 220,000 compounds, 1.5% hits;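 active = compounds that cut the protein-peptide binding signal by more than 50% relative to plate controls in a single-dose test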;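 also: His-tagged Mcl-1 with rhodamine Noxa BH3 peptide and terbium anti-His antibody; 0% = Mcl-1 plus Noxa peptide wells and 100% = peptide-only wells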
eIF4E-4G inh = eIF4E–eIF4G protein interaction inhibitors, primary screen, biochemical, uHTS, TR-FRET, eIF4GI fragment; TR-FRET eIF4E-eIF4GI(517-606) binding, 2 h; inhibition, % at 21.7 µM; 220,000 compounds, 0.37% hits;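 also: 0% = full FRET control wells and 100% = background wells lacking eIF4GI fragment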
NCF1 inh = p47phox/p22phox peptide binding inhibitors, primary screen, biochemical, uHTS, NADPH oxidase regulatory subunit | 220,000 compounds, 0.53% hits | inhibition, % at 24.7 µM | fluorescence polarization, 2 h;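 also: 0% = p47phox with labelled peptide and 100% = labelled peptide alone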
Bim-Mcl-1 = inhibitors of Bim peptide binding to Mcl-1, primary screen, biochemical, bead-based flow cytometry, multiplex. 190,000 compounds, 0.1% hits. Induced myeloid leukemia cell differentiation protein Mcl-1 (Homo sapiens), Q07820. inhibition, % at 10 µM. AID 1009, 2008. Bim peptide-Mcl-1 binding; in the data active = inhibition above about 40%;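 also: 0% = no compound tracer wells and 100% = peptide blocker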
Mcl1 Bid PPI = Mcl-1/Bid binding inhibitors, primary screen, biochemical, TR-FRET, 1536-well. Induced myeloid leukemia cell differentiation protein Mcl-1 (Homo sapiens), Q07820. TR-FRET Mcl-1/Bid-Dy647 peptide binding. inhibition, % at 21.7 µM. 220,000 compounds, 0.97% hits. AID 1021, 2008;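 active = compounds that cut the binding signal by more than half at the single screening dose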;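 also: His-tagged Mcl-1 with europium anti-His antibody binding Bid BH3 peptide; 0% = Mcl-1 plus peptide wells and 100% = peptide-only wells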
14-3-3 Bad PPI = inhibitors of 14-3-3 zeta/Bad binding, primary screen, biochemical, TR-FRET, bovine 14-3-3 zeta. inhibition, % at 21.7 µM. TR-FRET 14-3-3zeta/Dy647-pBad peptide displacement, 1 h. 14-3-3 protein zeta/delta (Bos taurus), P63103. 220,000 compounds, 0.71% hits;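 active = inhibition above about 70%, limit read from the data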;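 also: 0% = full 14-3-3 plus peptide FRET controls and 100% = background without 14-3-3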
The depositor's hits bear a star; . = not tested or not shown; [ ] = another dose, or the depositor's remark.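 The calls were made as follows, unless noted: active = inhibition above about 30% (limit read from the data); inactive = the rest.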

SMILES	Mcl1 Noxa PPI	eIF4E-4G inh	NCF1 inh	Bim-Mcl-1	Mcl1 Bid PPI	14-3-3 Bad PPI
CCc1nnc(NS(=O)(=O)c2ccc(N=CC3=C(O)CC(C)(C)CC3=O)cc2)s1	-7	4	-4	44*	-44	64
CC(=O)NC1C(=O)N=C(SC(C)C(=O)Nc2cccc(Cl)c2)NC1=O (centres undefined)	19	-4	2	0	-26	87*
O=C(O)c1ccc(N=Nc2c(O)[nH]c3cc(Cl)ccc23)cc1	62*	4	-32	.	-58	1
O=C(O)c1ccc(-n2cccc2/C=C2/NC(=O)N(c3cccc(Cl)c3)C2=O)cc1	74*	38*	-26	0	-41	80*
CC1CCN(C(=S)NC(=O)c2cccs2)CC1	-5	-3	1	-1	-11	-4
COc1cccc(C(=O)/C=C/Nc2ccc(S(=O)(=O)Nc3onc(C)c3C)cc2)c1	2	8	-9	66*	-12	-1
Fc1ccc(CN2C3=NCCN3c3ccccc32)cc1	12	1	-12	.	-9	-2
CCOc1ccc(Nc2nc(CC(=O)OC)cc(=O)[nH]2)cc1	-9	5	-11	0	-13	89*
CCNC(=O)c1cc(S(=O)(=O)N(C)C)c(Cl)cc1Cl	28	-1	-4	2	72*	88*
CO/N=C/NC(=O)c1ccc([N+](=O)[O-])c(CS(=O)(=O)c2ccc(Cl)cc2)c1	65*	5	-2	-1	-7	30
CCOC(=O)C(C(=O)OCC)C(Nc1cccc(Br)c1)c1ccccc1 (centres undefined)	6	3	-1	0	-15	-3
COc1ccc(/C=C2\C(=O)NC(=S)N2C(=O)c2ccc(C)cc2)cc1	77*	3	-142	-2	56*	79*[fluorescence artefact?]
CN(C1=NC(=O)CS1)c1ccc(O)cc1	-6	-4	-16	.	97*	2
COC(=O)c1[nH]c2cccc(OC)c2c1NC(=O)C(C)N1CCC(C)CC1 (centres undefined)	0	3	-13	-3	-6	-1
Cc1ccc(NC(=O)c2cc(N3C(=O)C=CC3=O)ccc2N2CCOCC2)cc1Cl	56*	5	11	-19	11	-27
O=C1CCCC/C1=C/Nc1cccc(C(F)(F)F)c1	15	1	-3	2	-44	93*
Cc1cccc2cc3c(N)c(C#N)sc3nc12	30	-4	-52	4	-8	-2
S=c1[nH]nc(Cc2noc3ccccc23)n1-c1ccc(Cl)cc1	16	-1	-3	-4	54*	-5
CCOc1ccc(N/C=C/C(=O)c2ccccc2)c([N+](=O)[O-])c1	-8	0	31*	-5	17	-6
CC1CCC(C(C)C)C(OCC(O)CNC(C)C)C1 (centres undefined)	-11	-2	-7	.	-7	-1
Cc1ccc(C(C)C)c(OCc2n[nH]c(=S)o2)c1	-11	-3	-34	1	-43	-28
CC1(C)CC(=O)C2=C(C1)N(c1cccc(Cl)c1)C(=O)NC2(C(F)(F)F)C(F)(F)F	2	2	-2	-3	-9	-2
O=c1c(-c2c(O)cc(O)c3c(=O)cc(-c4ccc(O)cc4)oc23)c(-c2ccc(O)cc2)oc2cc(O)cc(O)c12	103*	2	-134	.	-60	18
CN(C)S(=O)(=O)c1c(Cl)cccc1Cl	10	-9	-18	0	-3	81*
Cc1c(C(=O)NCc2cccs2)oc2ccc(S(=O)(=O)N3CCOCC3)cc12	-7	-2	-10	-1	2	-7
SMILES	Mcl1 Noxa PPI	eIF4E-4G inh	NCF1 inh	Bim-Mcl-1	Mcl1 Bid PPI	14-3-3 Bad PPI
COc1cc(NC(=O)COC(=O)c2ccc(S(=O)(=O)N3CC(C)CC(C)C3)cc2)c(C)cc1[N+](=O)[O-] (centres undefined)	29	1	39*	2	36	55
COc1ccccc1CNC(=O)/C=C/c1ccc(Br)o1	70*	10	-6	3	23	9
Cc1ccc(-n2c(N)c(C(=O)NCc3ccco3)sc2=S)cc1	-1	0	-9	0	-57	-11
COC1=C(OC)C(=O)C(CCCCCCCCCCO)=C(C)C1=O	55*	-1	8	-2	-9	-3
CC(=O)/C(=N\Nc1ccccc1)Sc1nncn1C	19	4	-17	-8	-23	2
O=C1N=C(N2CCN(c3ccccc3)CC2)S/C1=C\c1ccco1	7	2	-7	0	-55	-12
C=CCNc1nc(N2CCCC2)nc2ccccc12	33	-3	5	-1	5	9
Cc1cc2nc(-c3ccc(SCC(=O)N4CCN(C(=O)c5ccco5)CC4)nc3)[nH]c2cc1C	71*	-7	-68	1	-31	0
Cc1ccc(NC(=O)CN2C(=O)N/C(=C\c3cccn3-c3cccc(C(=O)O)c3)C2=O)cc1	63*	24	-30	0	-78	69
Cc1ccc(NCc2ccco2)cc1C	15	2	-2	-2	9	71*
COCCn1c(SCc2nc3sc(C(=O)OC)c(C)c3c(=O)[nH]2)nc2ccccc21	23	-14	-67	0	39	30
CCN(CC)S(=O)(=O)c1ccc(N2CCOCC2)c(NC(=O)c2ccc(C#N)cc2)c1	8	-3	-6	-2	-17	-1
CN(O)C(=O)Nc1ccc([N+](=O)[O-])cc1	2	2	128*	-2	-10	-6
Cc1cccc2cc3c(N)c(C(=O)N4CCc5ccccc54)sc3nc12	47	1	-67	-2	4	-7
CC1CCC2(CC1)NC(=O)N(CC(=O)NC(=O)Nc1ccc3c(c1)OCCO3)C2=O (centres undefined)	-3	4	-3	.	-4	-2
CC(C)(C)c1ccc2c(c1)C(=O)c1ccccc1C2=O	-14	7	-1	-1	-37	4
CCC1(O)CC(C(=O)OC)=NN1C(=O)c1ccccc1 (centres undefined)	64*	-2	-2	-2	-11	-13
